Results: the supplement of paper PMC6522484
± gives the standard deviation of the averaged measurements.

What was measured:
DLD1 [1] = assay: cell viability (CellTiter-Glo) relative to plate median (fraction of plate median); higher = more viable cells; details: 5 µM; treatment time 24 h; reporter: 7TFP
How it was run: (§1)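 Colorectal cancer lines with stably integrated lentiviral TCF/Wnt firefly luciferase reporters received library compounds at a final 5 µM, 24 h after seeding into 384-well plates, for a 24 h exposure. Reported figures are plate-median-normalised firefly luciferase or CellTiterGlo luminescence per well. They average two independent replicates.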

HCT116 = assay: as above; details: 5 µM; treatment time 24 h; reporter: TCF4/Wnt
How it was run: as §1

SW480 [2] = assay: as above; details: 5 µM; treatment time 24 h; reporter: 7TFP
How it was run: as §1

DLD1 [3] = assay: TCF/Wnt firefly luciferase reporter signal relative to plate median (fraction of plate median); higher = higher Wnt reporter signal; details: 5 µM; treatment time 24 h; reporter: 7TFP
How it was run: as §1

SW480 [4] = assay: as above; details: 5 µM; treatment time 24 h; reporter: 7TFP
How it was run: as §1

SMILES	cell viability (DLD1 [1])	cell viability (HCT116)	cell viability (SW480 [2])	TCF/Wnt firefly luciferase reporter signal (DLD1 [3])	TCF/Wnt firefly luciferase reporter signal (SW480 [4])
CC1(C)CC2C1CCC1(C)OC1CCC2(C)O (stereo not given)	0.995 ± 0.036	1 ± 0.067	0.975 ± 0.0071	1.07 ± 0.078	1 ± 0.065
C=C(C)[C@@H]1C[C@H]2O[C@](O)(C/C(C)=C\C(=O)/C=C(/C)C[C@@H]3OC(=O)[C@]24O[C@@H]34)[C@H]1O [bipinnatolide F]	1.02 ± 0.028	0.943 ± 0.018	0.94 ± 0.074	1.01 ± 0.059	0.994 ± 0.023
O.O.O.O.O=C([O-])CC(O)(CC(=O)[O-])C(=O)[O-].[Li+].[Li+].[Li+]	0.955 ± 0.11	0.852 ± 0.086	0.966 ± 0.0028	0.844 ± 0.012	0.725 ± 0.14
CC(=O)C12OC(C)(c3ccccc3)OC1CC1C3CCC4=CC(=O)CCC4(C)C3CCC12C (stereo not given)	0.963 ± 0.039	0.987 ± 0.033	0.976 ± 0.035	0.977 ± 0.061	0.939 ± 0.067
C#CCCCCCCCCCCCC(O)CC(O)COC(C)=O (stereo not given)	1.02 ± 0.021	1.05 ± 0.089	1.06 ± 0.014	1.08 ± 0.12	0.941 ± 0.098
CN(Cc1cc(Br)cc(Br)c1N)C1CCCCC1	0.975 ± 0.036	1.04 ± 0.035	0.905 ± 0.052	0.8435 ± 0.0035	0.867 ± 0.022
COc1ccc2c(c1)OCc1c-2oc2cc(OC)ccc12	1.05 ± 0.085	1.01 ± 0.021	1 ± 0.051	1.09 ± 0.064	1.035 ± 0.0071
COc1cc(O)c(C(=O)/C=C/c2ccc(OC)c(O)c2)c(OC)c1	1.06 ± 0.098	0.975 ± 0.093	1.1 ± 0.042	0.975 ± 0.064	0.8395 ± 0.00071
O=C(O)[C@]1(O)C[C@@H](O)[C@@H](O)[C@H](O)C1	0.982 ± 0.04	1.05 ± 0.16	0.934 ± 0.033	1.08 ± 0.16	0.923 ± 0.17
Nc1ccc(C(=O)Oc2ccccc2)c(O)c1	1.05 ± 0.096	1.16 ± 0.064	1.05 ± 0.042	1.08 ± 0.14	1.03 ± 0.035
CC(=O)O[C@@H]1C2=C(C)C=C(O2)[C@H]2O[C@]2(C)C[C@H]2C=C(C(=O)O2)[C@H](OC(C)=O)CC1[C@@]1(C)CO1 (stereo not given in full) [bipinnatin H]	1.1 ± 0.13	1.08 ± 0.17	0.984 ± 0.023	0.897 ± 0.16	0.7915 ± 0.0021
CC(C[N+](C)(C)C)OC(N)=O (stereo not given)	1.14 ± 0.035	0.8 ± 0.48	1.1 ± 0.12	0.925 ± 0.037	1.05 ± 0.071
NCCOB(c1ccccc1)c1ccccc1	0.968 ± 0.037	0.933 ± 0.042	0.96 ± 0.0071	1.135 ± 0.0071	1.04
CC1=CC(=O)[C@H]2C(C)(C)CCC[C@]2(C)[C@@]1(O)CCc1ccoc1	0.976 ± 0.016	1.07 ± 0.15	0.998 ± 0.018	1.1 ± 0.099	0.95 ± 0.043
COCCOC(=O)C1=C(C)NC(C)=C(C(=O)OC(C)C)C1c1cccc([N+](=O)[O-])c1 (stereo not given)	0.9 ± 0.1	0.916 ± 0.16	0.858 ± 0.11	0.967 ± 0.089	1.12 ± 0.11
Nc1ccc(S(N)(=O)=O)cc1	1.04 ± 0.081	0.975 ± 0.031	1.065 ± 0.0071	1.04	1.02 ± 0.073
COc1cc2c(cc1-c1coc3c4c(c(OC)cc3c1=O)OC(C)(C)C=C4)OCO2	0.998 ± 0.017	1.06 ± 0.014	0.986 ± 0.018	0.892 ± 0.014	0.938 ± 0.0099
c1ccc2[nH]c(-c3cscn3)nc2c1	1.02 ± 0.021	1.17 ± 0.035	1.02	1.32 ± 0.16	1.18 ± 0.028
C[N+](C)(C)CCOC(N)=O	0.994 ± 0.023	1.15 ± 0.057	0.9925 ± 0.0078	1.13 ± 0.14	0.847 ± 0.064
C[C@H](CCC(=O)O)[C@H]1CC[C@H]2[C@@H]3[C@H](O)C[C@@H]4C[C@H](O)CC[C@]4(C)[C@H]3CC[C@]12C	1 ± 0.021	1.01 ± 0.22	1.025 ± 0.0071	0.949 ± 0.038	1.1 ± 0.028
Cc1c(Cl)cccc1Nc1ccccc1C(=O)O	0.981 ± 0.041	1.04 ± 0.014	0.914 ± 0.039	0.979 ± 0.12	0.862 ± 0.022
O=C(C=Cc1ccc(O)cc1)c1ccccc1O	0.926 ± 0.089	0.881 ± 0.03	1.02 ± 0.028	1.06 ± 0.035	1.07 ± 0.092
CC(=O)[C@H]1CC[C@H]2[C@@H]3CC=C4C[C@@H](O)CC[C@]4(C)[C@H]3CC[C@]12C	1.07 ± 0.028	0.941 ± 0.023	0.956 ± 0.028	1.1 ± 0.05	1.19 ± 0.014
CC(C)=CCc1c2c(c(O)c3c(=O)c(O)c(-c4ccccc4)oc13)C=CC(C)(C)O2	1.03 ± 0.052	0.998 ± 0.088	1.025 ± 0.0071	0.935 ± 0.0099	0.974 ± 0.011
CCCNC(=O)NS(=O)(=O)c1ccc(Cl)cc1	1.03 ± 0.11	0.991 ± 0.042	1.07 ± 0.2	0.968 ± 0.013	0.945 ± 0.016
CN(C)CCC(c1ccccc1)c1ccccn1 (stereo not given)	0.973 ± 0.039	1 ± 0.18	0.963 ± 0.032	1.16 ± 0.035	1.055 ± 0.0071
O=C(O)C1CCCNC1 (stereo not given)	0.994 ± 0.023	1 ± 0.071	0.948 ± 0.067	1.03 ± 0.065	0.938 ± 0.13
CC1=C(C/C=C(\C)CCC[C@H](C)CCC[C@H](C)CCCC(C)C)C(=O)c2ccccc2C1=O	0.9945 ± 0.00071	0.988 ± 0.06	0.998 ± 0.045	0.819 ± 0.03	0.92 ± 0.064
CCn1nc(C(=O)O)c(=O)c2cc3c(cc21)OCO3	1.01 ± 0.035	0.972 ± 0.015	0.988 ± 0.088	1 ± 0.11	0.875 ± 0.14
CCOc1ccc(C(=O)c2cc(O)c(OC)c(OC)c2O)cc1	0.982 ± 0.054	0.925 ± 0.11	0.9935 ± 0.0021	1.09	0.948 ± 0.062
